This is an account of results in PubChem BioAssay (NCI).

A short description of assay [1]: NCI Yeast Anticancer Drug Screen. Data for the rad50 strain (AID 155).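 Further: 0% = growth of vehicle-only cultures of the same strain.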 Conditions: S. cerevisiae rad50 strain growth inhibition, hits give high values. Put shortly:
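Inhibition values express reduced yeast growth in compound-treated cultures relative to vehicle-treated controls.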

The nature of assay [2]: NCI Yeast Anticancer Drug Screen. Data for the mec2-1 strain (AID 157). Conditions: S. cerevisiae mec2-1 strain, hits give high values. Put shortly:
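Using mec2-1 yeast: add compound, measure growth, express inhibition versus vehicle-treated cultures.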

Assay [3] is described as follows: NCI Yeast Anticancer Drug Screen. Data for the sgs1 mgt1 strain (AID 161).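 Further: 0% = growth of cultures given vehicle only.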 As to conditions: S. cerevisiae sgs1 mgt1 strain, hits give high values. Put shortly: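 This yeast growth screen uses a strain with defined DNA-repair lesions; compound-treated growth is compared with vehicle-treated growth.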
Assay [4] in a line: NCI Yeast Anticancer Drug Screen. Data for the cln2 rad14 strain (AID 165).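 Further: 0% = growth equal to vehicle treated cultures.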 As to conditions: S. cerevisiae cln2 rad14 strain, hits give high values. Put shortly: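 Yeast strain cln2 rad14, bearing defects in cell cycle control and DNA repair, serves as the test system; values reflect growth inhibition compared with vehicle.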
A short description of assay [5]: NCI Yeast Anticancer Drug Screen. Data for the bub3 strain (AID 167). Conditions: S. cerevisiae bub3 mutant strain, hits give high values. Put shortly: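 Steps: expose the mutant yeast strain to compound; grow alongside vehicle-treated cultures; measure growth; express inhibition against the vehicle cultures.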
Assay [6] is described as follows: NCI Yeast Anticancer Drug Screen. Data for the mlh1 rad18 strain (AID 175). As to conditions: S. cerevisiae mlh1 rad18 strain growth inhibition, hits give high values. Put shortly:
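Steps: expose repair-defective yeast to compound; measure growth; express inhibition against vehicle-treated controls.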

The mark [7] stands for this setting: at 5.0 µM (retest, dose inferred, filed as 0.5).
Where [8] appears, read: at 50.0 µM (retest, dose inferred, filed as 5.0).

This is part of a sample that, as a whole, favours compounds with a hit. Of some 79,000 tested, about 15% had one in any assay. Unmarked numbers belong to inactive results. Active and inactive are the calls of the source. No stated cut-off is given here; in the data, active means growth inhibition above about 70%; inactive means the rest.

Consider `Oc1c(C(Nc2ccccn2)c2ccccc2)ccc2cccnc12` (configuration not stated), for which the growth inhibition in assay [1] (setting [7]) was 8%; in assay [1] (setting [8]) it was 97% (active); in assay [1] (at 50.0 µM), 94.6% (active); in assay [2] (setting [7]) it was 19%; in assay [2] (setting [8]), 97% (active); in assay [2] (at 50.0 µM) it was 94.3% (active). The growth inhibition was -4% in assay [3] (setting [7]); 96% (active) in assay [3] (setting [8]); 95.5% (active) in assay [3] (at 50.0 µM); -11% in assay [4] (setting [7]); 94% (active) in assay [4] (setting [8]); 93% (active) in assay [4] (at 50.0 µM). The growth inhibition was -9% in assay [5] (setting [7]); 97% (active) in assay [5] (setting [8]); 94.4% (active) in assay [5] (at 50.0 µM); 7% in assay [6] (setting [7]); 96% (active) in assay [6] (setting [8]); 94.5% (active) in assay [6] (at 50.0 µM).

For `CC(=O)c1ccc2c(c1)CC1(C2)Cc2cc3c(c(C(=O)O)c2C1)CCC3` (configuration not stated), the growth inhibition in assay [1] (setting [7]) was 0%; in assay [1] (setting [8]), 95% (active); in assay [1] (at 50.0 µM), 90.3% (active); in assay [2] (setting [7]), 10%; in assay [2] (setting [8]), 95% (active); in assay [2] (at 50.0 µM), 90.1% (active). The growth inhibition in assay [3] (setting [7]) was 34%; in assay [3] (setting [8]), 99% (active); in assay [3] (at 50.0 µM) it was 94.5% (active); in assay [4] (setting [7]), -3%; in assay [4] (setting [8]), 95% (active); in assay [4] (at 50.0 µM) it was 95% (active). The growth inhibition in assay [5] (setting [7]) was 1%; in assay [5] (setting [8]) it was 95% (active); in assay [5] (at 50.0 µM) it was 85.8% (active); in assay [6] (setting [7]), 15%; in assay [6] (setting [8]), 97% (active); in assay [6] (at 50.0 µM) it was 88.6% (active).

Consider `Cc1cccc(O)c(=O)c1`, for which the growth inhibition in assay [1] (setting [7]) was 12%; in assay [1] (setting [8]) it was 98% (active); in assay [1] (at 50.0 µM), 99.3% (active); in assay [2] (setting [7]), -5%; in assay [2] (setting [8]) it was 99% (active); in assay [2] (at 50.0 µM), 99.5% (active). In addition, the growth inhibition in assay [3] (setting [7]) is 2%; in assay [3] (setting [8]), 98% (active); in assay [3] (at 50.0 µM) it was 99.5% (active); in assay [4] (setting [7]), 8%; in assay [4] (setting [8]), 95% (active); in assay [4] (at 50.0 µM), 99.5% (active). The growth inhibition was 9% in assay [5] (setting [7]); 98% (active) in assay [5] (setting [8]); 99.4% (active) in assay [5] (at 50.0 µM); 9% in assay [6] (setting [7]); 96% (active) in assay [6] (setting [8]); 99.5% (active) in assay [6] (at 50.0 µM).

Consider `Cc1ccc(O)c(C(c2cc(C)ccc2O)c2cc([N+](=O)[O-])ccc2O)c1`, for which the growth inhibition in assay [1] (setting [7]) is 23%; in assay [1] (setting [8]), 97% (active); in assay [1] (at 50.0 µM), 90.9% (active); in assay [2] (setting [7]) it was 7%; in assay [2] (setting [8]), 99% (active); in assay [2] (at 50.0 µM), 93.1% (active). The growth inhibition was 17% in assay [3] (setting [7]); 99% (active) in assay [3] (setting [8]); 40.5% in assay [3] (at 50.0 µM); 17% in assay [4] (setting [7]); 99% (active) in assay [4] (setting [8]); 90.8% (active) in assay [4] (at 50.0 µM). Also, the growth inhibition was 5% in assay [5] (setting [7]); 99% (active) in assay [5] (setting [8]); 91.8% (active) in assay [5] (at 50.0 µM); 24% in assay [6] (setting [7]); 97% (active) in assay [6] (setting [8]); 91.3% (active) in assay [6] (at 50.0 µM).

On to `Cc1c(Cl)ccc2c1NC(=O)C2(O)CC(=O)c1ccc(Cl)cc1` (configuration not stated), for which the growth inhibition is 13% in assay [1] (setting [7]); 98% (active) in assay [1] (setting [8]); 99.2% (active) in assay [1] (at 50.0 µM); 14% in assay [2] (setting [7]); 99% (active) in assay [2] (setting [8]); 99% (active) in assay [2] (at 50.0 µM). Further, the growth inhibition is 31% in assay [3] (setting [7]); 100% (active) in assay [3] (setting [8]); 99.2% (active) in assay [3] (at 50.0 µM); 31% in assay [4] (setting [7]); 98% (active) in assay [4] (setting [8]); 99.3% (active) in assay [4] (at 50.0 µM). Besides, the growth inhibition was 14% in assay [5] (setting [7]); 99% (active) in assay [5] (setting [8]); 99.3% (active) in assay [5] (at 50.0 µM); 13% in assay [6] (setting [7]); 99% (active) in assay [6] (setting [8]); 99.2% (active) in assay [6] (at 50.0 µM).

On to `CC(C)NCC=C=Nc1ccccc1`, for which the growth inhibition in assay [1] (setting [7]) was -11%; in assay [1] (setting [8]) it was -32%; in assay [1] (at 50.0 µM) it was 45.8%; in assay [2] (setting [7]), -30%; in assay [2] (setting [8]) it was -25%; in assay [2] (at 50.0 µM), 9.45%. Moreover, the growth inhibition is -8% in assay [3] (setting [7]); -21% in assay [3] (setting [8]); 43.4% in assay [3] (at 50.0 µM); -2% in assay [4] (setting [7]); -28% in assay [4] (setting [8]); 40.5% in assay [4] (at 50.0 µM). In addition, the growth inhibition in assay [5] (setting [7]) is -26%; in assay [5] (setting [8]), -82%; in assay [5] (at 50.0 µM), -5.5%; in assay [6] (setting [7]) it was -9%; in assay [6] (setting [8]), -29%; in assay [6] (at 50.0 µM), 24.2%.

Regarding `O=C(Nc1cc(Cl)c(Cl)cc1Cl)C(=O)C(C(=O)c1ccc2ccccc2c1)C1OC(=O)c2ccccc21` (configuration not stated), the growth inhibition is 17% in assay [1] (setting [7]); 17% in assay [1] (setting [8]); 67.7% in assay [1] (at 50.0 µM); 2% in assay [2] (setting [7]); 2% in assay [2] (setting [8]); 37.2% in assay [2] (at 50.0 µM). The growth inhibition was 15% in assay [3] (setting [7]); 15% in assay [3] (setting [8]); 63.9% in assay [3] (at 50.0 µM); 6% in assay [4] (setting [7]); 6% in assay [4] (setting [8]); 64.5% in assay [4] (at 50.0 µM). For the same compound, the growth inhibition in assay [5] (setting [7]) was -8%; in assay [5] (setting [8]), -8%; in assay [5] (at 50.0 µM) it was 59.2%; in assay [6] (setting [7]), -14%; in assay [6] (setting [8]), -14%; in assay [6] (at 50.0 µM) it was 40%.

As to `CCCCCCCCCCCCCCCCC/C=N\NC(=O)CCCC(=O)N/N=C/CCCCCCCCCCCCCCCCC`, the growth inhibition was 1% in assay [1] (setting [7]); -3% in assay [1] (setting [8]); 98.7% (active) in assay [1] (at 50.0 µM); -4% in assay [2] (setting [7]); -2% in assay [2] (setting [8]); 99.1% (active) in assay [2] (at 50.0 µM). Further, the growth inhibition in assay [3] (setting [7]) was -2%; in assay [3] (setting [8]), -3%; in assay [3] (at 50.0 µM) it was 98% (active); in assay [4] (setting [7]), 4%; in assay [4] (setting [8]), 10%; in assay [4] (at 50.0 µM), 99% (active). Moreover, the growth inhibition in assay [5] (setting [7]) is 7%; in assay [5] (setting [8]), 25%; in assay [5] (at 50.0 µM), 99.2% (active); in assay [6] (setting [7]), 2%; in assay [6] (setting [8]), -25%; in assay [6] (at 50.0 µM), 98.3% (active).

For `CCCCCCCCCCCC[N+](C)(CCS(=O)(=O)[O-])Cc1ccccc1` (configuration not stated), the growth inhibition in assay [1] (setting [7]) was -1%; in assay [1] (setting [8]), 51%; in assay [1] (at 50.0 µM), 98.2% (active); in assay [2] (setting [7]), 6%; in assay [2] (setting [8]) it was 74% (active); in assay [2] (at 50.0 µM), 99.2% (active). Also, the growth inhibition in assay [3] (setting [7]) was 1%; in assay [3] (setting [8]), 36%; in assay [3] (at 50.0 µM) it was 41.9%; in assay [4] (setting [7]), 2%; in assay [4] (setting [8]), 66%; in assay [4] (at 50.0 µM), 77.5% (active). Moreover, the growth inhibition in assay [5] (setting [7]) is -2%; in assay [5] (setting [8]) it was 61%; in assay [5] (at 50.0 µM), 72.1% (active); in assay [6] (setting [7]), -2%; in assay [6] (setting [8]), 97% (active); in assay [6] (at 50.0 µM) it was 99.2% (active).
